In the supplement of paper PMC9177965:

Columns and labels:
[1] = system: HT29 RNF43 G659fs (RNF43 659mut, CRISPR-edited); assay: cell viability activity relative to DMSO (negative = inhibition); higher = more viable cells (less growth inhibition); settings: 5 µM; 96 h
Experimental: (§1)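 Broad Repurposing Library primary screen at a single dose of 5 uM. HT29 sg-Ctrl and HT29 RNF43 G659fs CRISPR-edited isogenic cells were seeded at 2500 cells/well in 384-well plates in duplicate and treated for 96 h. Viability was read by CellTiter-Glo and reported as % activity relative to DMSO, with MG132 as the positive control (negative = growth inhibition).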

[2] = system: HT29 sg-Ctrl (RNF43 wildtype); assay: as above; settings: 5 µM; 96 h
Experimental: as §1

Structure (SMILES) | cell viability activity [1] [%] | cell viability activity [2] [%]
O=C(c1ccc(-c2ccc(Cl)cc2)o1)N(Cc1ccccn1)c1ccc(N2CCNCC2)cc1 | -45.7 | -21.3
COc1cc(Nc2ncc(F)c(Nc3ccc4c(n3)NC(=O)C(C)(C)O4)n2)cc(OC)c1OC | -46.5 | -37.3
Nc1ccc(F)cc1NC(=O)c1ccc(CNC(=O)/C=C/c2cccnc2)cc1 | -39.6 | -64.8
CC(C)(C)c1cnc(CSc2cnc(NC(=O)C3CCNCC3)s2)o1 | -81.8 | -81.8
CN(C)c1ccc(C(=O)NCCCCCCC(=O)NO)cc1 | -84.4 | -82
O=C(NOCCO)c1cc(CN2OCCCC2=O)c(F)c(F)c1Nc1ccc(I)cc1F | -76.5 | -75
CCc1nc(C(N)=O)c(Nc2ccc(N3CCC(N4CCN(C)CC4)CC3)c(OC)c2)nc1NC1CCOCC1 | -46.8 | -61.8
CCCCc1oc2ccccc2c1C(=O)c1cc(I)c(OCCN(CC)CC)c(I)c1 | -99.4 | -98.9
Cc1cc(-c2cc(O)ccc2Cl)cc2nnc(Nc3ccc(OCCN4CCCC4)cc3)nc12 | -41.1 | -76.9
COc1ccc2[nH]c(C(=O)c3ccccc3)cc2c1 | -61.7 | -55.7
COCCOc1ccc2c(c1)ncn2-c1ccc2cccc(N3CCC(N)CC3)c2n1 | -93.4 | -94.6
C[C@@H]1CC[C@@]2(NC1)O[C@H]1C[C@H]3[C@@H]4CC=C5C[C@@H](O[C@@H]6O[C@H](CO)[C@@H](O[C@@H]7O[C@@H](C)[C@H](O)[C@@H](O)[C@H]7O)[C@H](O)[C@H]6O[C@@H]6O[C@@H](C)[C@H](O)[C@@H](O)[C@H]6O)CC[C@]5(C)[C@H]4CC[C@]3(C)[C@H]1[C@@H]2C | -94 | -86.6
COc1cc(OCc2cccc(-c3ccccc3)c2C)cc(OC)c1CN1CCCC[C@H]1C(=O)O | -24.2 | -3.46
Nc1nc(Cl)nc2c1ncn2[C@@H]1O[C@H](CO)[C@@H](O)[C@@H]1F | -30.3 | -63.4
C[C@@H](Oc1ccc2[nH]nc(/C=C/c3cnn(CCO)c3)c2c1)c1c(Cl)cncc1Cl | -87.9 | -88.8
